This is one part of a sample in which the strongest signals are shown more often than they occur.
Legend:
Test in all cases: glycan array binding signal (z-score within array); higher = stronger binding
Conditions in all cases: glycan notation: IUPAC condensed, linker removed
[1] = molecular target: Fuc(a1-2)Gal(b1-4)GlcNAc(b1-3)Gal(b1-4)GlcNAc
Outline: (§1)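 Glycan array data were curated from 3228 arrays in the Consortium for Functional Glycomics database and kept only where the protein sequence was available. Glycan names were converted to IUPAC-condensed notation, and columns mapping to the same glycan were averaged. The binding signal is a within-array Z-score, averaged across arrays of the same protein sequence at different concentrations or buffers and across linkers. Negative Z-scores can be read as non-binding.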

[2] = molecular target: Fuc(a1-2)Gal(b1-4)GlcNAc(b1-3)Gal(b1-4)GlcNAc(b1-2)Man(a1-3)[Fuc(a1-2)Gal(b1-4)GlcNAc(b1-3)Gal(b1-4)GlcNAc(b1-2)Man(a1-6)]Man(b1-4)GlcNAc(b1-4)GlcNAc
Outline: as §1

[3] = molecular target: Fuc(a1-2)[Gal(a1-3)]Gal(b1-3)GlcNAc
Outline: as §1

[4] = molecular target: Fuc(a1-3)[Gal3S(b1-4)]Glc
Outline: as §1

[5] = molecular target: Gal(a1-3)Gal(b1-3)GlcNAc
Outline: as §1

[6] = molecular target: Gal(a1-3)Gal(b1-4)Glc
Outline: as §1

[7] = molecular target: Gal(a1-3)Gal(b1-4)GlcNAc(b1-6)GalNAc
Outline: as §1

[8] = molecular target: Gal(b1-3)GlcNAc(a1-3)Gal(b1-4)GlcNAc
Outline: as §1

[9] = molecular target: Gal(b1-3)GlcNAc(b1-3)Gal(b1-4)GlcNAc(b1-3)Gal(b1-4)GlcNAc(b1-2)[Gal(b1-3)GlcNAc(b1-3)Gal(b1-4)GlcNAc(b1-3)Gal(b1-4)GlcNAc(b1-6)]Man(a1-6)[Gal(b1-3)GlcNAc(b1-3)Gal(b1-4)GlcNAc(b1-3)Gal(b1-4)GlcNAc(b1-2)Man(a1-3)]Man(b1-4)GlcNAc(b1-4)[Fuc(a1-6)]GlcNAc
Outline: as §1

[10] = molecular target: Gal(b1-3)[Fuc(a1-4)]GlcNAc(b1-2)Man
Outline: as §1

[11] = molecular target: Gal(b1-3)[Fuc(a1-4)]GlcNAc(b1-3)Gal(b1-3)[Fuc(a1-4)]GlcNAc
Outline: as §1

[12] = molecular target: Gal(b1-4)GalNAc(a1-3)[Fuc(a1-2)]Gal(b1-4)GlcNAc
Outline: as §1

[13] = molecular target: Gal(b1-4)GalNAc(b1-3)[Fuc(a1-2)]Gal(b1-4)GlcNAc
Outline: as §1

[14] = molecular target: Gal(b1-4)GlcNAc(b1-3)Gal(b1-4)GlcNAc(b1-3)Gal(b1-4)GlcNAc(b1-3)Gal(b1-4)GlcNAc(b1-2)[Gal(b1-4)GlcNAc(b1-3)Gal(b1-4)GlcNAc(b1-3)Gal(b1-4)GlcNAc(b1-3)Gal(b1-4)GlcNAc(b1-6)]Man(a1-6)[Gal(b1-4)GlcNAc(b1-3)Gal(b1-4)GlcNAc(b1-3)Gal(b1-4)GlcNAc(b1-3)Gal(b1-4)GlcNAc(b1-2)Man(a1-3)]Man(b1-4)GlcNAc(b1-4)[Fuc(a1-6)]GlcNAc
Outline: as §1

[15] = molecular target: Gal(b1-4)GlcNAc(b1-3)Gal(b1-4)GlcNAc(b1-3)[Gal(b1-4)GlcNAc(b1-3)Gal(b1-4)GlcNAc(b1-6)]GalNAc
Outline: as §1

[16] = molecular target: Gal3S(b1-4)[Fuc(a1-3)]GlcNAc6S
Outline: as §1

[17] = molecular target: GalNAc(b1-3)Gal
Outline: as §1

[18] = molecular target: GalNAc(b1-4)Gal(b1-4)Glc
Outline: as §1

[19] = molecular target: GalNAc3S(b1-4)[Fuc(a1-3)]GlcNAc
Outline: as §1

[20] = molecular target: GalNAc4S6S(b1-4)GlcNAc
Outline: as §1

[21] = molecular target: Glc(a1-4)Glc
Outline: as §1

[22] = molecular target: Glc(a1-6)Glc(a1-6)Glc(a1-6)Glc
Outline: as §1

[23] = molecular target: GlcNAc(a1-3)Gal(b1-4)GlcNAc
Outline: as §1

[24] = molecular target: GlcNAc(a1-4)Gal(b1-4)GlcNAc(b1-3)Gal(b1-4)GlcNAc(b1-3)Gal(b1-4)GlcNAc
Outline: as §1

[25] = molecular target: GlcNAc(b1-3)Gal(b1-4)GlcNAc(b1-2)Man(a1-3)[GlcNAc(b1-3)Gal(b1-4)GlcNAc(b1-2)Man(a1-6)]Man(b1-4)GlcNAc(b1-4)GlcNAc
Outline: as §1

[26] = molecular target: GlcNAc(b1-3)Gal(b1-4)GlcNAc(b1-2)[GlcNAc(b1-3)Gal(b1-4)GlcNAc(b1-6)]Man(a1-6)[GlcNAc(b1-3)Gal(b1-4)GlcNAc(b1-2)Man(a1-3)]Man(b1-4)GlcNAc(b1-4)GlcNAc
Outline: as §1

[27] = molecular target: GlcNAc(b1-3)Gal(b1-4)GlcNAc(b1-3)Gal(b1-4)GlcNAc(b1-3)Gal(b1-4)GlcNAc(b1-2)[GlcNAc(b1-3)Gal(b1-4)GlcNAc(b1-3)Gal(b1-4)GlcNAc(b1-3)Gal(b1-4)GlcNAc(b1-6)]Man(a1-6)[GlcNAc(b1-3)Gal(b1-4)GlcNAc(b1-3)Gal(b1-4)GlcNAc(b1-3)Gal(b1-4)GlcNAc(b1-2)Man(a1-3)]Man(b1-4)GlcNAc(b1-4)[Fuc(a1-6)]GlcNAc
Outline: as §1

[28] = molecular target: GlcNAc(b1-4)GlcNAc(b1-4)GlcNAc
Outline: as §1

[29] = molecular target: GlcNAc(b1-4)GlcNAc(b1-4)GlcNAc(b1-4)GlcNAc(b1-4)GlcNAc(b1-4)GlcNAc
Outline: as §1

[30] = molecular target: GlcNAc(b1-6)Gal(b1-4)GlcNAc
Outline: as §1

B1: EULS2 M3 (Oryza sativa) (protein)
chain: MVYCRANPNYAMTARNGAVVLAPANPKDEYQHWIKDMRWSTSIKDEEGYPAFALVNKATGQAIKHSLGQSHPVRLVPYNPEVMDESVLWTESRDVGNGFRCIRMVNNIYLNFDAFHGDKYHGGVRDGTDIVLWKLCEGDSLRWKIQPYYILEQKLISEEDLNSAVDHHHHHH
Question: Which results are given for B1?
Answer: glycan array binding signal (z-score) [1]: 0.227; glycan array binding signal (z-score) [2]: 0.177; glycan array binding signal (z-score) [3]: 1.44; glycan array binding signal (z-score) [4]: 0.485; glycan array binding signal (z-score) [5]: 8.25; glycan array binding signal (z-score) [6]: 0.227; glycan array binding signal (z-score) [7]: -0.929; glycan array binding signal (z-score) [8]: 2.02; glycan array binding signal (z-score) [9]: 1.66; glycan array binding signal (z-score) [10]: 1.17; glycan array binding signal (z-score) [11]: 2.13; glycan array binding signal (z-score) [12]: -0.34; glycan array binding signal (z-score) [13]: -0.158; glycan array binding signal (z-score) [14]: 0.461; glycan array binding signal (z-score) [15]: 0.234; glycan array binding signal (z-score) [16]: 2.11; glycan array binding signal (z-score) [17]: 2.46; glycan array binding signal (z-score) [18]: 0.053; glycan array binding signal (z-score) [19]: -0.623; glycan array binding signal (z-score) [20]: 0.056; glycan array binding signal (z-score) [21]: 0.668; glycan array binding signal (z-score) [22]: 1.67; glycan array binding signal (z-score) [23]: -0.405; glycan array binding signal (z-score) [24]: -0.139; glycan array binding signal (z-score) [25]: -0.171; glycan array binding signal (z-score) [26]: 0.562; glycan array binding signal (z-score) [27]: 0.306; glycan array binding signal (z-score) [28]: -0.413; glycan array binding signal (z-score) [29]: -0.977; glycan array binding signal (z-score) [30]: 1.64

Reference: the supplement of paper PMC8728848
